Screens: PubChem, National Center for Advancing Translational Sciences (NCATS)
SMN2 splice enh – qHTS Assay for Enhancers of SMN2 Splice Variant Expression; AID 1458, 2008; Potency, µM (series often up to 46.1 µM), for inactives: at the top dose activity change, positive = activation, most hits filed as activators; HEK293 SMN2-luciferase splicing reporter, luminescence, 30-36 h; 210,000 tested, 2.8% active; also: % of control where 0% means no effect; nearly all actives have a fitted effect of over 55% in size
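qHTS luciferase splicing reporter: luminescence rises when SMN2 exon 7 is included in transfected HEK293 cells. Compound exposure lasted 30-36 h at 37C, with 4.5 mM final sodium butyrate as control, followed by a ONE-Glo read.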
Rab9 promoter act – qHTS Assay for Rab9 Promoter Activators; 320,000 tested, 2.8% active; AID 485297, 2010; Potency, µM (series often up to 9.22 µM), for the others: at the top dose activation, negative = inhibition, most hits filed as activators; Huh7 Rab9 promoter-luciferase reporter, luminescence, 24 h; also: % of control where 0% means no effect; nearly all actives have a fitted effect of over 60% in size
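Huh7 cells stably carrying a Rab9 promoter-luciferase reporter, 1500 cells per well in OP-MEM I with 10% FBS, treated with compound 24 hours at 37C. Luciferase activity read by luminescence after 10 minutes with Amplite reagent.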
NPC1 prom act – qHTS Assay for NPC1 Promoter Activators. Potency, µM (titrated, usually from 9.22 µM), without a hit: top-dose activation, actives largely listed as activators. Huh7 NPC1 promoter luciferase reporter, 24 h. 320,000 tested, 2.4% active; also: % of control where 0% means no effect; nearly all actives have a fitted effect of over 60% in size
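Huh7 reporter cells (NPC1 promoter driving luciferase) are dosed with compound for 24 h at 37 °C, 5% CO2; luciferase detection reagent is then added and luminescence measured after 10 min at ambient temperature.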
Luc counter – Counterscreen for Luciferase (Kinase-Glo TM) Inhibition; Luciferin 4-monooxygenase (Photuris pensylvanica), Q27757; Kinase-Glo luciferase, ATP luminescence, 8 min; Potency, µM (doses to about 38.3 µM), for the others: at the top dose activity change, negative = inhibition, actives largely listed as inhibitors; 200,000 tested, 0.28% active; AID 1379, 2008; also: % is scaled to controls: 0 for no effect and ±100 for the full control effect; nearly all actives have a fitted effect of over 60% in size
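Luminescence was the read-out, taken after 8-minute incubation at ambient temperature. Luciferase turned over luciferin with 10 uM ATP in imidazole pH 7.2 buffer containing KCl, MgCl2, Tween 20 and BSA.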
FLuc counter – qHTS profiling assay for firefly luciferase inhibitor/activator using purifed enzyme and Km concentrations of substrates (counterscreen for miR-21 project); Luciferin 4-monooxygenase (Photinus pyralis), P08659; purified FLuc, Km substrates, luminescence inhibition; Potency, µM (highest dose often 57.5 µM), inactives show top-dose activity change, negative = inhibition, most hits filed as inhibitors; 360,000 tested, 6.9% active;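 also: plate controls were vehicle for no effect and reference inhibitor for full effect; nearly all actives have a fitted effect of over 55% in size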
Target sequence (P08659 whole entry, looked up): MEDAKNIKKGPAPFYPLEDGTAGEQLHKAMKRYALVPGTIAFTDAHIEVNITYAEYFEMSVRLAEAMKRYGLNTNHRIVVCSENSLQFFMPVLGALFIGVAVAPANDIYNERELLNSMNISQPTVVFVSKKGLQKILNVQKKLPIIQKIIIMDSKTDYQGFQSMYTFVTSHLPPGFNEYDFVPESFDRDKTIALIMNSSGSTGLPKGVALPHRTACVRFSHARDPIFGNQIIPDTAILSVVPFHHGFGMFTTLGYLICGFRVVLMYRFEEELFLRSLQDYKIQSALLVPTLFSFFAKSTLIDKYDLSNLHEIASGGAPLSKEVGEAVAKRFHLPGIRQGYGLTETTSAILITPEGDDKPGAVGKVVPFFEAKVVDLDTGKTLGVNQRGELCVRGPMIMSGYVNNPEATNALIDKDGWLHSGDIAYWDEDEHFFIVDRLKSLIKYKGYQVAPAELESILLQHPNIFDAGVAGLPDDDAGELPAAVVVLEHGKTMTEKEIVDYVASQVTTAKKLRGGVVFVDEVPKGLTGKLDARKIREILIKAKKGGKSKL
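Purified P. pyralis luciferase, 10 nM final, with Km-level 10 uM D-luciferin and 10 uM ATP in 50 mM Tris acetate pH 7.5, 10 mM Mg acetate, 0.01% Tween-20, 0.05% BSA; 6-point qHTS titration about 60 µM downward; luminescence read.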
ELG1 genotoxic – qHTS screen for small molecules that induce genotoxicity in human embryonic kidney (HEK293T) cells expressing luciferase-tagged ELG1. HEK293T ELG1-luciferase reporter, luminescence, 16 h. Potency, µM (top dose mostly 46 µM), inactives show top-dose activity change, positive = activation, usual class: activators. 330,000 tested, 1.3% active. AID 504466, 2011; also: % of control where 0% means no effect; nearly all actives have a fitted effect of over 60% in size
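Quantitative HTS format in 1536-well plates. HEK293T ELG1-luciferase reporter cells receive test compound and are incubated 16 hr at 37 °C, 5% CO2; ONE-Glo added, 30 min room temperature, then luminescence read.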
* marks the source's active call; other numbers are inactive results. This is a sample that favours compounds with a hit; in the whole collection about 7.5% have one here. Calls follow the shape of the dose curve; as a rule, active = well fitted curve in the direction sought with a large enough effect; inconclusive = small, poorly fitted or top-dose-only effect, or another doubt; inactive = no such curve, though single readings can be large; an effect the other way counts as inactive or inconclusive. Potency is read from the fitted curve at half-maximal effect.

`COc1ccc(-c2csc(C3=C(O)CN(CCCN4CCCC4=O)C3=N)n2)cc1OC` gave SMN2 splice enh inconclusive, Rab9 promoter act 13%, NPC1 prom act -3%, Luc counter 7%, FLuc counter 8.5µM* and ELG1 genotoxic 1%.
`CCC(C)(C)NC(=O)c1ccc2c(c1)N(CC(=O)N1CCCC1)C(=O)C(C)(C)O2` gave Rab9 promoter act 4%, NPC1 prom act 8%, FLuc counter -2% and ELG1 genotoxic 1%.
`O=C(Nc1ccccc1)Nc1ccc(C(=O)N2CCCC2)cc1` gave SMN2 splice enh 6.3µM*, Rab9 promoter act 0.35µM*, NPC1 prom act 0.56µM*, Luc counter 6.3µM*, FLuc counter 2.4µM* and ELG1 genotoxic inconclusive.
COc1ccc(CC(=O)Nc2cccc(-c3cn4ccccc4n3)c2)cc1 was read as SMN2 splice enh 25%, Rab9 promoter act 23%, NPC1 prom act 2%, Luc counter -5%, FLuc counter 8.5µM* and ELG1 genotoxic -3%.
Clc1ccsc1-c1csc(-c2cccnc2)n1 was read as SMN2 splice enh 13%, Rab9 promoter act inconclusive, NPC1 prom act 16%, Luc counter -4%, FLuc counter 11µM* and ELG1 genotoxic inconclusive.
Screening O=C(O)c1cccc(N/N=C/c2cccc3ccccc23)c1 returned Rab9 promoter act inconclusive, NPC1 prom act 0.1µM*, FLuc counter 0.076µM* and ELG1 genotoxic inconclusive.
Screening Oc1ccc(/C=N/Nc2ncc(Br)cn2)c(O)c1 returned SMN2 splice enh -23%, Rab9 promoter act inconclusive, NPC1 prom act inconclusive, Luc counter 1%, FLuc counter 11µM* and ELG1 genotoxic 15µM*.
Cc1nc2ccc(NS(=O)(=O)c3ccc(F)c(F)c3)cc2s1 was read as Rab9 promoter act -11%, NPC1 prom act -2%, FLuc counter 0% and ELG1 genotoxic -1%.
For CC(O)COc1ccc(/C(=N/O)c2ccccc2)cc1 (stereo not drawn) the results were SMN2 splice enh 8%, Rab9 promoter act -2%, NPC1 prom act 1%, Luc counter 7%, FLuc counter inconclusive and ELG1 genotoxic 0%.
For Cc1ccc(SCc2cc(=O)c3c(=O)n(-c4ccccc4)[nH]c3[nH]2)cc1 the results were SMN2 splice enh 18%, Rab9 promoter act 0%, NPC1 prom act 2%, Luc counter 0%, FLuc counter inconclusive and ELG1 genotoxic -3%.
CCc1ccccc1NC(=O)C(=O)NCC(c1cccnc1)N1CCN(c2ccccc2F)CC1 (stereo not drawn) was read as FLuc counter -8%.
O=C(N/N=C/c1ccc2c(c1)OCO2)c1cc(-c2ccccc2Cl)nc2ccccc12 was read as SMN2 splice enh -13%, Rab9 promoter act -2%, NPC1 prom act -2%, Luc counter -2%, FLuc counter inconclusive and ELG1 genotoxic 0%.
`CC(/C=C/c1ccc2c(c1)OCO2)=N/NC(=O)C1COc2ccccc2O1` (stereo not drawn) gave SMN2 splice enh -15%, Rab9 promoter act -7%, NPC1 prom act -3%, Luc counter 2%, FLuc counter -10% and ELG1 genotoxic -2%.
`CCN(CC)c1ncnc2c1[nH]c1ccccc12` gave SMN2 splice enh -67%, Rab9 promoter act -11%, NPC1 prom act 0%, Luc counter -3%, FLuc counter -19% and ELG1 genotoxic -7%.
For Cc1nc2cc(NCc3ccccc3O)ccc2n1Cc1ccccc1 the results were Rab9 promoter act 15%, NPC1 prom act 8%, Luc counter 4%, FLuc counter 24µM* and ELG1 genotoxic 2%.
For Clc1ccc(CCNc2ncnc3nc[nH]c23)cc1 the results were SMN2 splice enh -63%, Rab9 promoter act -7%, NPC1 prom act 0%, Luc counter -1%, FLuc counter -19% and ELG1 genotoxic -2%.
For Nc1cc(N)cc(-c2nc3ccccc3[nH]2)c1 the results were SMN2 splice enh inconclusive, Rab9 promoter act 25%, NPC1 prom act 25%, Luc counter -6%, FLuc counter 24µM* and ELG1 genotoxic inconclusive.
For C=CCn1c(NCc2ccc(N(C)C)cc2)nc2ccccc21 the results were SMN2 splice enh 30%, Rab9 promoter act 13%, NPC1 prom act 18%, Luc counter 2%, FLuc counter 24µM* and ELG1 genotoxic 5%.
`O=C(Nc1ccc(Cl)cc1)c1cc2c(-c3ccccc3)nn(-c3ccccc3)c2s1` gave SMN2 splice enh 1% and FLuc counter 0%.
`COC(=O)c1ccc(NC(=O)CSc2nc3ccccc3c(=O)[nH]2)cc1` gave SMN2 splice enh -15%, Rab9 promoter act -1%, NPC1 prom act -3%, Luc counter -2%, FLuc counter -5% and ELG1 genotoxic inconclusive.
For COc1ccc(NC(=O)CSc2nnc(-c3ccc(C)cc3)o2)cc1 the results were FLuc counter 0%.
Screening Cc1ccc(-c2nc(S(=O)(=O)c3ccc(Cl)cc3)c(N3CCCCC3)o2)cc1 returned SMN2 splice enh -1% and FLuc counter -1%.
Cc1cccc(C)c1Nc1sc(C(=O)c2ccccc2)c(N)c1C(=O)Nc1ccc(F)cc1 was read as FLuc counter -3%.
For O=C(COc1ncnc2cc(Cl)ccc12)c1ccc2c(c1)OCCO2 the results were Rab9 promoter act 0.63µM*, NPC1 prom act 3.2µM*, FLuc counter 1.9µM* and ELG1 genotoxic inconclusive.
O=C(NCC1CCCO1)C(c1cccnc1)N(C(=O)Cc1cccs1)c1ccccc1 (stereo not drawn) was read as SMN2 splice enh -5%, Rab9 promoter act inconclusive, NPC1 prom act inconclusive, Luc counter -12%, FLuc counter 11µM* and ELG1 genotoxic 10%.
For c1ccc2[nH]c(-c3ccncc3)nc2c1 the results were Rab9 promoter act 19%, NPC1 prom act 15%, Luc counter -14%, FLuc counter inconclusive and ELG1 genotoxic 5%.
`N#C/C(=C\c1cccs1)C(=O)c1ccccc1` gave Rab9 promoter act 8%, NPC1 prom act 2%, FLuc counter 15µM* and ELG1 genotoxic 4%.
O=C(NCc1ccc(Cl)cc1Cl)C(=O)N1CCCCC1 was read as SMN2 splice enh 11%, Rab9 promoter act -3%, NPC1 prom act 0%, Luc counter 0%, FLuc counter -1% and ELG1 genotoxic 4%.
